Assay results: PubChem BioAssay AID1159580 (chemical genetic matrix, 2015)
Among all 5,500 compounds or so, about 2,000 (36%) were called active. Inconclusive results (about 18%) are left out. Rule as the data show it: active = normalized growth mostly below about 0.91 (no sharp cut-off); inconclusive = no clear call, values can overlap the other calls; inactive = mostly above about 0.92. Some of the results follow.

Assay: chemical genetic growth profiling, strain panel (AID 1159580);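 also: tested at 20 µM; growth read once vehicle control cultures reached saturation at 30 °C; 1 = growth at the plate median or of vehicle wells; lower values mean less growth of the strain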
Details: growth OD

Measured: normalized growth

C=C1C2CC[C@H]3[C@]4(C)C[C@H](OC5OC(CO)C(OS(=O)(=O)O)C(OS(=O)(=O)O)C5OC(=O)CC(C)C)C[C@@H](C(=O)O)[C@H]4CC[C@]3(C2)[C@H]1O (some centres undefined)
inactive: S. cerevisiae deletion strains, locus YJR043C, strain POL32, hits give low values 1 | S. cerevisiae deletion strains, locus YJR075W, strain HOC1, hits give low values 1.01 | S. cerevisiae deletion strains, locus YKL009W, strain mrt4, hits give low values 0.984 | S. cerevisiae deletion strains, locus YKL068W, hits give low values 0.981 | S. cerevisiae deletion strains, locus YKL085W, strain MDH1 (second series), hits give low values 0.97 | S. cerevisiae deletion strains, locus YKL085W, strain MDH1, hits give low values 0.97 | S. cerevisiae deletion strains, locus YKL160W, strain elf1, hits give low values 0.984 | S. cerevisiae deletion strains, locus YKL190W, strain CNB1, hits give low values 1.01 | S. cerevisiae deletion strains, locus YKR001C, strain vps1, hits give low values 0.976 | S. cerevisiae deletion strains, locus YKR026C, strain gcn3, hits give low values 1.01 | S. cerevisiae deletion strains, locus YKR091W, strain srl3, hits give low values 1.01 | S. cerevisiae deletion strains, locus YLL001W, strain dnm1, hits give low values 1.03 | S. cerevisiae deletion strains, locus YLL026W, hits give low values 1.01 | S. cerevisiae deletion strains, locus YLL041C, strain sdh2, hits give low values 1.01 | S. cerevisiae deletion strains, locus YLR027C, strain aat2, hits give low values 1.01 | S. cerevisiae deletion strains, locus YLR039C, strain RIC1, hits give low values 0.99 | S. cerevisiae deletion strains, locus YLR058C, strain SHM2, hits give low values 1.01 | S. cerevisiae deletion strains, locus YLR102C, strain apc9, hits give low values 0.983 | S. cerevisiae deletion strains, locus YLR221C, strain rsa3, hits give low values 0.995 | S. cerevisiae deletion strains, locus YLR258W, strain gsy2, hits give low values 1.02 | S. cerevisiae deletion strains, locus YLR262C, strain YPT6 (second series), hits give low values 1.01 | S. cerevisiae deletion strains, locus YLR262C, strain YPT6, hits give low values 0.994 | S. cerevisiae deletion strains, locus YLR268W, strain sec22, hits give low values 0.987 | S. cerevisiae deletion strains, locus YLR320W, strain mms22, hits give low values 1.01 | S. cerevisiae deletion strains, locus YLR330W, strain CHS5, hits give low values 1.01 | S. cerevisiae deletion strains, locus YLR342W, strain FKS1 (second series), hits give low values 1.01 | S. cerevisiae deletion strains, locus YLR342W, strain FKS1, hits give low values 1.01 | S. cerevisiae deletion strains, locus YLR357W, strain rsc2, hits give low values 0.986 | S. cerevisiae deletion strains, locus YLR370C, strain arc18, hits give low values 1 | S. cerevisiae deletion strains, locus YLR371W, strain rom2, hits give low values 0.987 | S. cerevisiae deletion strains, locus YLR384C, strain iki3, hits give low values 0.991 | S. cerevisiae deletion strains, locus YLR418C, strain cdc73, hits give low values 1 | S. cerevisiae deletion strains, locus YML016C, strain PPZ1, hits give low values 1.01 | S. cerevisiae deletion strains, locus YML032C, strain rad52, hits give low values 0.984 | S. cerevisiae deletion strains, locus YML120C, strain ndi1, hits give low values 1.01 | S. cerevisiae deletion strains, locus YML124C, strain tub3, hits give low values 0.987 | S. cerevisiae deletion strains, locus YMR058W, strain fet3, hits give low values 1.01 | S. cerevisiae deletion strains, locus YMR078C, strain ctf18, hits give low values 0.982 | S. cerevisiae deletion strains, locus YMR125W, strain sto1, hits give low values 1.02 | S. cerevisiae deletion strains, locus YMR129W, hits give low values 0.992 | S. cerevisiae deletion strains, locus YMR205C, strain PFK2, hits give low values 1.03 | S. cerevisiae deletion strains, locus YMR223W, strain ubp8, hits give low values 0.977 | S. cerevisiae deletion strains, locus YMR231W, strain pep5, hits give low values 1.01 | S. cerevisiae deletion strains, locus YMR263W, strain SAP30, hits give low values 1.02 | S. cerevisiae deletion strains, locus YMR307W, strain GAS1, hits give low values 1.05 | S. cerevisiae deletion strains, locus YNL067W, strain RPL9B, hits give low values 1.02 | S. cerevisiae deletion strains, locus YNL071W, strain lat1, hits give low values 1.01 | S. cerevisiae deletion strains, locus YNL128W, strain TEP1, hits give low values 1.02 | S. cerevisiae deletion strains, locus YNL153C, strain GIM3, hits give low values 1.03 | S. cerevisiae deletion strains, locus YNL209W, strain ssb2, hits give low values 1 | S. cerevisiae deletion strains, locus YNL233W, strain BNI4, hits give low values 1.02 | S. cerevisiae deletion strains, locus YNL248C, strain rpa49, hits give low values 0.974 | S. cerevisiae deletion strains, locus YNL250W, strain rad50, hits give low values 0.972 | S. cerevisiae deletion strains, locus YNL271C, strain bni1, hits give low values 0.972 | S. cerevisiae deletion strains, locus YNL298W, strain CLA4, hits give low values 0.977 | S. cerevisiae deletion strains, locus YNL307C, strain MCK1, hits give low values 0.986 | S. cerevisiae deletion strains, locus YNL322C, strain KRE1 (second series), hits give low values 1 | S. cerevisiae deletion strains, locus YNL322C, strain KRE1, hits give low values 1.01 | S. cerevisiae deletion strains, locus YNR049C, strain mso1, hits give low values 1.01 | S. cerevisiae deletion strains, locus YNR052C, strain pop2, hits give low values 0.97 | S. cerevisiae deletion strains, locus YOL006C, strain TOP1, hits give low values 1.07 | S. cerevisiae deletion strains, locus YOL012C, strain htz1 0.954 | S. cerevisiae deletion strains, locus YOL147C, strain pex11, hits give low values 0.992 | S. cerevisiae deletion strains, locus YOR001W, strain rrp6, hits give low values 0.992 | S. cerevisiae deletion strains, locus YOR061W, strain CKA2, hits give low values 1.01 | S. cerevisiae deletion strains, locus YOR069W, strain VPS5, hits give low values 1.01 | S. cerevisiae deletion strains, locus YOR070C, strain gyp1, hits give low values 1 | S. cerevisiae deletion strains, locus YOR080W, strain dia2, hits give low values 1.02 | S. cerevisiae deletion strains, locus YOR083W, strain WHI5, hits give low values 0.976 | S. cerevisiae deletion strains, locus YOR106W, strain vam3, hits give low values 0.991 | S. cerevisiae deletion strains, locus YOR136W, strain idh2, hits give low values 0.988 | S. cerevisiae deletion strains, locus YOR144C, strain elg1, hits give low values 0.99 | S. cerevisiae deletion strains, locus YOR184W, strain ser1, hits give low values 0.958 | S. cerevisiae deletion strains, locus YOR265W, strain rbl2, hits give low values 1.01 | S. cerevisiae deletion strains, locus YOR270C, strain vph1, hits give low values 1.01 | S. cerevisiae deletion strains, locus YOR290C, strain snf2, hits give low values 0.986 | S. cerevisiae deletion strains, locus YOR316C, strain cot1, hits give low values 0.991 | S. cerevisiae deletion strains, locus YPL051W, strain arl3, hits give low values 0.995 | S. cerevisiae deletion strains, locus YPL055C, strain LGE1, hits give low values 1.05 | S. cerevisiae deletion strains, locus YPL078C, strain atp4, hits give low values 0.993 | S. cerevisiae deletion strains, locus YPL106C, strain sse1, hits give low values 1.01 | S. cerevisiae deletion strains, locus YPL240C, strain hsp82, hits give low values 1.01 | S. cerevisiae deletion strains, locus YPL241C, strain CIN2, hits give low values 1.02 | S. cerevisiae deletion strains, locus YPR119W, strain clb2, hits give low values 0.986 | S. cerevisiae deletion strains, locus YPR141C, strain kar3, hits give low values 0.969 | S. cerevisiae deletion strains, locus YPR163C, strain tif3, hits give low values 0.992 | S. cerevisiae deletion strains, locus YPR167C, strain met16, hits give low values 0.985 | S. cerevisiae deletion strains, strain wtn01, hits give low values 0.98 | S. cerevisiae strains, strain wild type, hits give low values 1.01
